Most compounds without a hit are left out; they make up all but 19% or so of the library.
HepG2 tox: qHTS for Inhibitors of TGF-b: Cytotox Counterscreen; 0.76% of 410,000 active; Potency, µM (series often up to 46.1 µM), for inactives: at the top dose activity change, negative = cytotoxicity, actives largely listed as cytotoxic; HepG2 CAGA-GFP viability, ATP luminescence, 18 h; further: potency means the concentration at half of the fitted maximal effect
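HepG2 CAGA-GFP cells (1000/well, DMEM with 1% FBS) received compound, then TGF-beta at 500 pg/mL final, and were incubated 18 hours at 37 degrees C. Viability was read by CellTiter-Glo luminescence. Media-only wells were set as complete cell-killing and DMSO as no toxicity.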
S-ASM inh: Inhibitors of Secretory Acid Sphingomyelinase (S-ASM): qHTS. Sphingomyelin phosphodiesterase (Homo sapiens), P17405. 0.006% of 340,000 active. Potency, µM (titrated, usually from 57.5 µM), for the others: top-dose activity change, negative = inhibition, most hits filed as inhibitors. placental ASM, HMU-PC fluorogenic substrate, 60 min; further: potency means the concentration at half of the fitted maximal effect
Target sequence (P17405 47-631 limits assumed): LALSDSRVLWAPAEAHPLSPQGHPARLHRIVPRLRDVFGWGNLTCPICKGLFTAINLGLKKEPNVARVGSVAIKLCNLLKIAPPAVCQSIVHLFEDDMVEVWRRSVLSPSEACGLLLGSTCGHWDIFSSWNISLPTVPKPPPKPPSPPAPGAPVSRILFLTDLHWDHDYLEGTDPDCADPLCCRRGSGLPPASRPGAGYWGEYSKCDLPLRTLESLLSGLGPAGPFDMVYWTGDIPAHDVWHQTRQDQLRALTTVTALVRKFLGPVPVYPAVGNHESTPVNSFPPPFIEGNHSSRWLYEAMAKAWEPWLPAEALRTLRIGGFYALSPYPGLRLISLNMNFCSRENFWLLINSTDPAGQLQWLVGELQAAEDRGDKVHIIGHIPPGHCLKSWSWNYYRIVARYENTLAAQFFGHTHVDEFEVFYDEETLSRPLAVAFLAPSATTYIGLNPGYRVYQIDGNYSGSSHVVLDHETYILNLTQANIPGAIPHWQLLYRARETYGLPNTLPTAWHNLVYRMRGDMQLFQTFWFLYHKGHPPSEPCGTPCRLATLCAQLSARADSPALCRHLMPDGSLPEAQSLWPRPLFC
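Fluorescence read-out (Ex 386 nm, Em 447 nm) after stopping the reaction at pH 10. Enzyme: ASM from human placenta; substrate HMU-PC0, 9 uM final; 60 min, 37 °C. Compound preincubation 10 min, ambient temperature.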
IL1B secr inh: qHTS for Inhibitors of Inflammasome Signaling: IL-1-beta AlphaLISA Primary Screen; THP-1 LPS/ATP IL-1B secretion, AlphaLISA, 16 h; stronger effect = lower value; activity change, % at 57.5 µM; 4.7% of 360,000 active; in the data active means activity change below about -50%; inconclusive means mostly about -30% to -49%; further: on the % scale 0 is the no-effect control and ±100 the full control effect
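Secreted IL-1B measured by AlphaLISA bead assay after 16 h compound exposure of THP-1 cells; compounds (final up to 57.5 uM) added 1 h before LPS (250 ng/mL) and ATP (1.25 mM) stimulation; lower signal means less secretion.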
TGFb SMAD3 inh: qHTS for Inhibitors of TGF-b. HepG2 CAGA-GFP TGF-b/SMAD3 reporter, GFP fluorescence, 18 h; TGF-beta stimulated, 500 pg/mL final. Potency, µM (doses to about 46.1 µM), for inactives: at the highest dose activity, negative = inhibition, actives largely listed as inhibitors. 1.2% of 410,000 active; further: potency means the concentration at half of the fitted maximal effect; on the % scale 0 is the no-effect control and ±100 the full control effect; nearly all actives have a fitted effect of over 65% in size
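Using HEPG2 CAGA-GFP reporter cells at 1000 cells/well, we pinned test compounds, stimulated with recombinant TGF-beta (500 pg/mL final) and measured total well GFP after 18 h.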
DT40 TDP1 no CPT: qHTS for Inhibitors of human tyrosyl-DNA phosphodiesterase 1 (TDP1): qHTS in cells in absence of CPT. 15% of 420,000 active. AID 686978, 2013. DT40 Tdp1-/- hTDP1 cells, no CPT, ATP luminescence, 48 h. Potency, µM (series often up to 46.2 µM), for the others: top-dose activity change, negative = growth inhibition, actives largely listed as inhibitors; further: potency means the concentration at half of the fitted maximal effect; on the % scale 0 is the no-effect control and ±100 the full control effect; nearly all actives have a fitted effect of over 55% in size
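Cells were dispensed at 400 per well, compounds added by pin tool, plates incubated ≥48 hr at 37 °C, then CellTiter-Glo added for 30 min at room temperature before luminescence reading. Line: DT40 Tdp1-/- complemented with hTDP1; camptothecin omitted.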
DT40 TDP1 CPT: qHTS for Inhibitors of human tyrosyl-DNA phosphodiesterase 1 (TDP1): qHTS in cells in presence of CPT; chicken DT40 Tdp1-/-;hTDP1 cells + 20 nM CPT, ATP luminescence, 48 h; Potency, µM (doses to about 46.2 µM), without a hit: top-dose activity change, negative = growth inhibition, actives largely listed as inhibitors; 12% of 420,000 active; further: potency means the concentration at half of the fitted maximal effect; on the % scale 0 is the no-effect control and ±100 the full control effect; nearly all actives have a fitted effect of over 55% in size
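Cell growth measured by CellTiter-Glo luminescence after a minimum 48 h, 37 C compound exposure with 20 nM CPT in Tdp1-knockout DT40 cells stably expressing hTDP1, seeded 400/well; qHTS titration format.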
Starred values were filed as active, the others as inactive; u = inconclusive; x = not tested or not shown; [ ] = another dose, or the depositor's remark. Unless noted, the call rests on the fitted dose curve; in most records, active means well fitted curve in the direction sought with a large enough effect; inconclusive means small, poorly fitted or top-dose-only effect, or another doubt; inactive means no such curve, though single readings can be large; an effect the other way counts as inactive or inconclusive.

SMILES	HepG2 tox	S-ASM inh	IL1B secr inh	TGFb SMAD3 inh	DT40 TDP1 no CPT	DT40 TDP1 CPT
COc1ccc(OC)c(CNS(=O)(=O)c2ccc(-c3cc(C(F)(F)F)on3)s2)c1	-30.5%	x	x	-11.5%	8.2µM*	8.2µM*
COc1ccccc1N1CCN(c2cc(C)nc3nncn23)CC1	-3.9%	x	x	-10.2%	u	u
Cc1nc2c(=O)[nH]c3ccccc3c2o1	6.0%	-1.2%	-5.0	-2.0%	11.4%	16.3%
CC(C)c1ccc(NCCC(=O)c2cccs2)cc1	24.4%	1.0%	-26.1	-19.0%	5.17µM*	5.17µM*
Cn1c(=O)c2c(ncn2CC(COCc2ccc(Cl)cc2)OCc2ccc(Cl)cc2)n(C)c1=O (stereo not given)	-7.0%	-10.9%	-14.5	0.0%	14.6µM*	23.1µM*
COc1ccccc1C(=O)N(Cc1ccccc1)c1ccc(C)cc1	-18.5%	-0.9%	u	2.2%	u	14.6µM*
COc1ccc2nc(NN=C(C)c3ccccn3)cc(C)c2c1	-55.5%	2.5%	-102.2*	1.12µM*	2.91µM*	1.64µM*
CCOc1ccc(NC(=O)c2cccc(S(=O)(=O)NCc3cccnc3)c2)cc1	7.0%	x	16.3	15.0%	-19.5%	-16.3%
C=C(C)COc1ccc(-c2[nH]ncc2-c2ccc(Br)cc2)c(O)c1	-115.2%	u	-100.5*	20µM*	5.17µM*	4.61µM*
COCCCNC(=O)c1ccc2sc(C3=C[C@@H](O)[C@@H](O)[C@@H](CO)O3)nc2c1	-0.3%	x	0.0	-3.7%	-11.2%	1.0%
CC(C)CCNC(=O)C1CC2Cn3c(nc4cc(Cl)c(Cl)cc43)C2N1C (stereo not given)	-26.3%	5.3%	-20.8	-20.2%	23.1µM*	u
Cc1ccc(S(=O)(=O)N2CCCCC2)cc1NC(=O)CSc1nnc(C2CC2)n1N	6.7%	1.7%	21.3	-8.8%	-24.0%	-12.7%
COCCn1c(SCC(=O)NCc2ccc(OC)c(OC)c2)nc2ccccc21	0.6%	-1.9%	-29.1	2.8%	-29.0%	-2.3%
CNC(=O)C1CCC(Cn2c(=O)c3sccc3n(CC(=O)NCc3ccccc3)c2=O)CC1 (stereo not given)	-14.6%	x	x	u	u	u
CCOC(=O)c1cccc(NC(=O)c2cnc3ccccc3n2)c1	4.6%	-16.0%	-12.7	6.7%	25.9µM*	u
COc1ccc(Nc2c3c(nc4ccccc24)CCC3)c(OC)c1	-32.5%	-2.9%	u	u	16.4µM*	14.6µM*
CCCn1c(C)cc(=O)c2cc(NC(=O)c3ccccn3)ccc21	-53.3%	-0.4%	-22.6	-4.2%	14.6µM*	u
COCCCN1C(=O)C(=O)/C(=C(/O)c2ccc(S(=O)(=O)N3CCOCC3)cc2)C1c1ccc(Cl)cc1 (stereo not given)	17.9%	-0.6%	18.5	-4.5%	7.5%	4.9%
CCCn1c(Nc2nc3ccccc3n2C)nc2ccccc21	7.08µM*	-0.8%	-99.3*	-7.4%	u	-8.7%
O=[N+]([O-])c1ccccc1OCCCNCc1ccccc1	-14.1%	-5.0%	u	-5.5%	-26.4%	-0.7%
CCn1c(N2CCN(S(=O)(=O)CC)CC2)nc2ccccc21	-0.1%	0.1%	26.3	5.9%	-0.3%	4.9%
CCOc1ccccc1Oc1cn[nH]c1-c1ccc(OCC(=O)NN)cc1O	3.5%	3.7%	-9.5	16.0%	-20.5%	0.1%
CC1=C/C(=C(\c2cc(C)c(O)c(Br)c2)c2ccccc2S(=O)(=O)O)C=C(Br)C1=O	-39.3%	0.8%	-80.6*	-14.5%	u	u
Cc1cccc(CC(=O)NC2CC(=O)N(c3cccc(F)c3)C2)c1 (stereo not given)	2.0%	x	x	-13.2%	-28.3%	0.7%
CCOC(=O)C1CCN(C(=O)c2cccc(N3C(=O)NC4CC3(C)Oc3ccc(C)cc34)c2)CC1 (stereo not given)	12.2%	-2.7%	-14.5	-17.0%	-3.2%	u
SMILES	HepG2 tox	S-ASM inh	IL1B secr inh	TGFb SMAD3 inh	DT40 TDP1 no CPT	DT40 TDP1 CPT
Cc1ccc(N2C(=O)C3C4C=CC(CNC(=S)N5CCN(c6ccccn6)CC5)(O4)C3C2=O)cc1 (stereo not given)	-34.5%	-2.8%	-9.2	u	18.4µM*	23.1µM*
CN(CC(=O)Nc1ccc(F)cc1)C(=O)COc1ccccc1Cc1ccccc1	14.1%	-4.4%	-69.4*	u	u	u
Cc1ccc(Nc2nnc(-c3ccc(N4CCOCC4)c([N+](=O)[O-])c3)c3ccccc23)cc1	0.7%	-16.6%	0.0	-23.8%	10.3µM*	11.6µM*
Cc1ccc(-c2nnc(Oc3cccc(C)c3)c3ccccc23)cc1	0.8%	1.0%	-74.8*	7.3%	u	u
Cc1cc(Oc2ccc(Cl)cc2)nc(-c2ccccn2)n1	-22.9%	4.6%	46.1	u	5.17µM*	5.17µM*
Cc1ccccc1NC(=O)Cn1c(NCC(C)O)nc2ccccc21 (stereo not given)	2.2%	-1.1%	-22.3	1.9%	15.7%	-16.6%
Cc1cc(C)nc(Nc2nc(C(N)Cc3ccc(F)cc3)cs2)n1 (stereo not given)	12.6µM*	x	-8.3	u	20.6µM*	14.6µM*
CC(CNC(=O)c1cc2ccccn2n1)c1ccccc1 (stereo not given)	-10.4%	x	x	-0.9%	-15.8%	-22.6%
COc1cn(CC(=O)Nc2cc(C)cc(C)c2)c(CN2CCCCC2)cc1=O	16.8%	x	x	-0.1%	-19.2%	4.2%
COc1ccc(CN2CCCC(C(=O)c3ccc(Cl)cc3)C2)cc1Cn1cccn1 (stereo not given)	-22.4%	-2.6%	-91.6*	u	u	u
COc1ccc(/C=C/C=C2\N=C(SC)SC2=O)cc1	5.4%	-4.5%	-5.4	-8.8%	29.1µM*	23.1µM*
Cc1ccc2cc(CCNC(=O)c3ccc4c(c3)OCO4)c(=O)[nH]c2c1C	-5.3%	5.4%	-0.4	-2.6%	14.6µM*	20.6µM*
Cc1cccc(NC(=O)CSCC(=O)Nc2cccc(S(=O)(=O)N3CCCCCC3)c2)c1	-5.1%	-7.8%	-5.7	0.1%	u	-27.4%
C=CCC[C@H](Cc1ccc(F)cc1)C(=O)OC[C@@H](C)NC(=O)[C@@H](CC=C)CC(=O)N[C@@H](CO)Cc1ccccc1	-22.1%	-4.2%	-10.9	-34.1%	14.6µM*	u
CCc1ccc(N(CC)C(=O)c2cc3c(=O)oc4ccc(C)cc4c3s2)cc1	-2.5%	x	x	0.5%	u	-9.3%
